Records with an inconclusive call do not appear. Activity calls are given as the source filed them.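 Rule for the calls, unless noted: active = cell viability at or below a set limit in both duplicate runs, the limit being the all-compound median minus 4 SD (cut at about 23% in these data, passing the limit was not always enough); inconclusive = no clear call, values can overlap the other calls; inactive = the rest.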
How the values were obtained:
[1] = Her2 expression decrease, cell viability multiplex – SKBR3 breast tumor cells, AlphaScreen, ATP viability, primary screen (AID 461;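 active = Her2 level under about 52% in both replicate screens, with viability over 70% of control, limit read from the data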;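 for Her2 level: lower value means less Her2 protein in the cells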;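 for viability: percent of carrier control wells set as 100% viability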); settings: SKBR3 Her2 protein level, 18-24 h, measured here: SKBR3 viability, ATP luminescence, at 10 µM
[2] = target: Receptor tyrosine-protein kinase erbB-2 (Homo sapiens) (UniProt P04626); experiment: as above; settings: 18-24 h, at 10 µM, stronger effect = lower value
Receptor tyrosine-protein kinase erbB-2 (Homo sapiens), sequence (P04626 whole entry, looked up): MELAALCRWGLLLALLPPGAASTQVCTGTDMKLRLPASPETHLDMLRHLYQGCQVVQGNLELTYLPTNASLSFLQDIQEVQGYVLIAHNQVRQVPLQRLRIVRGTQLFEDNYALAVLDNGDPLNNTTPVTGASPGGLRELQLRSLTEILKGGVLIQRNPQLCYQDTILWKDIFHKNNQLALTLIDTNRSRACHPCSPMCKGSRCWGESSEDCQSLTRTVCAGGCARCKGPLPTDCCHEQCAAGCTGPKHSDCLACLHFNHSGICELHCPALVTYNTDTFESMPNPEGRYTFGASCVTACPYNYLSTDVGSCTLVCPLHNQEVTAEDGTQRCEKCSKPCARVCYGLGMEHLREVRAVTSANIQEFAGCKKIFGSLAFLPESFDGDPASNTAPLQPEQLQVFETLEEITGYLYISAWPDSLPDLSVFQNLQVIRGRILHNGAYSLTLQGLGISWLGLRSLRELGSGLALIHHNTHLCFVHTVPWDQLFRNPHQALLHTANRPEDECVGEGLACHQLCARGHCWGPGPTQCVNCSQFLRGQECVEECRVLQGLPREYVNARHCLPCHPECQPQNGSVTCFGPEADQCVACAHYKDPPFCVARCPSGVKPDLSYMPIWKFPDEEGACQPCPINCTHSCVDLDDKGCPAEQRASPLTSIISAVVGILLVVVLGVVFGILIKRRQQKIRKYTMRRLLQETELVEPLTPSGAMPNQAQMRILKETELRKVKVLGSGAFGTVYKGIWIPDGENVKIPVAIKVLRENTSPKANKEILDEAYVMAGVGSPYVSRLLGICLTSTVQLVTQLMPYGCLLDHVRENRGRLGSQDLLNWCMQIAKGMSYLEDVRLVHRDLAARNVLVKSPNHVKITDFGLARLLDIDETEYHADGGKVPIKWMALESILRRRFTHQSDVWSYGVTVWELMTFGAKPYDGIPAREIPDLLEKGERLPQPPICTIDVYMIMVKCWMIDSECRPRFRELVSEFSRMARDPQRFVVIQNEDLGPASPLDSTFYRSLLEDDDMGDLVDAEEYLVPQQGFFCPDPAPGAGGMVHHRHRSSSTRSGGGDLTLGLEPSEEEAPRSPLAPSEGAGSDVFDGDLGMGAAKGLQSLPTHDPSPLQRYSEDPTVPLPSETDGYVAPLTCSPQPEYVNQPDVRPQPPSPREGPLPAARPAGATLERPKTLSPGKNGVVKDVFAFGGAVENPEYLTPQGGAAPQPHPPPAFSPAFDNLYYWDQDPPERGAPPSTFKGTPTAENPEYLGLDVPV

[3] = reduced viability of SK-BR-3 breast cancer cells – cell-based, 24 h, human, pilot screen (AID 572;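 active = viability at or below 10% of carrier control in both of two separate runs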;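 note: compound exposure lasted between 18 and 24 h rather than exactly 24 h; 100% = carrier-treated control wells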); settings: SK-BR-3 viability, CellTiter-Glo luminescence, at 10 µM, stronger effect = lower value
[4] = HUVEC growth inhibition – cell-based, human, primary screen (AID 575;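 active = viability at or below 30% in both replicate assays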;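 note: 100% = median of untreated cell wells with 0.1% DMSO on each plate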); settings: HUVEC proliferation, CellTiter-Glo luminescence, 72 h; at 10 µM; stronger effect = lower value
[5] = H69AR cell proliferation blockers – human, duplicate replicates, primary screen (AID 580;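 active = viability at or under a set limit in both replicates, limit being median viability minus 3 SD, cut at about 48% in these data, passing the limit was not always enough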;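 note: 100% = mean luminescence of untreated wells and 0% = no signal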); settings: H69AR lung tumor cells viability, ATP luminescence, 72 h; at 10 µM; stronger effect = lower value
[6] = MRP1 drug-resistance reversers in H69AR cells – cell-based, doxorubicin co-treatment, pilot screen (AID 601;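 active = viability loss from added drug above about 55%, and viability with drug at most 40%, in both replicates, limit read from the data, passing the limit was not always enough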); settings: CellTiter-Glo, 72 h, at 10 µM; for differential viability (reversal): stronger effect = higher value
[7] = yeast transport mutant growth inhibition pilot in 384-well plates, post-Golgi transport modulator project (AID 636; in the data active = inhibition above about 31%); settings: absorbance 615 nm, about 18 h, stronger effect = higher value
[8] = growth suppression of yeast trafficking mutant, preliminary HTS, modulators of trafficking downstream of Golgi apparatus project, 1536-format plate, OD 615 nm (AID 637; in the data active = inhibition above about 30%); settings: yeast transport mutant growth, absorbance 615 nm, 18 h; stronger effect = higher value
[9] = S. cerevisiae growth inhibition in permissive medium (OD615), pilot counter-assay for S. cerevisiae lifespan shortening project, permissive growth control (AID 705;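 active = growth inhibition above 25% in both replicates, a cutoff set 3 SD above the mean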); settings: OD615, 24 h, at 10 µM, stronger effect = higher value
[10] = S. cerevisiae growth inhibition in restrictive medium, OD615, pilot screen, restrictive growth control, yeast lifespan reduction project (AID 706;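 active = growth inhibition above a set limit, 3 SD over mean compound inhibition, in both replicates, cut at about 43% in these data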;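 note: modified DeaD lifespan yeast strain shifted to restrictive glucose medium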); settings: OD615, 48 h, at 10 µM, stronger effect = higher value
[11] = doxorubicin toxicity protection in MRP-1 cells – H69AR cells, CellTiter-Glo, duplicate, MRP-1 activator project, pilot screen (AID 807;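 active = viability increase at or above a cutoff of the median across tested compounds plus 3 SD, cut at about 8.5% in these data, passing the limit was not always enough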;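 note: compound pretreatment 18-22 h then 72 h combined with doxorubicin; 0% = doxorubicin alone and 100% = vehicle without doxorubicin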); settings: H69AR viability with doxorubicin, CellTiter-Glo luminescence; at 10 µM; stronger effect = higher value
[12] = viability of HCT116 without oncogenic beta-catenin – human colon tumor cells, pilot screen (AID 823); settings: HCT116 beta-catenin knockout viability, CellTiter-Glo, 60 h; at 10 µM; stronger effect = lower value;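 note: 0% = wells killed by 20 µM Hyamine and 100% = untreated DMSO cell wells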
[13] = viability of PTEN-null HCT116 cells – cell-based, HCT116 clonal line, CellTiter-Glo, pilot screen (AID 824;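 active = viability at or below 27.92% in each of two runs, the all-compound median minus 4 SD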;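 note: 0% = 20 µM Hyamine control and 100% = vehicle cell control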); settings: HCT116 PTEN-deleted viability, 60 h, at 10 µM, stronger effect = lower value
[14] = RAM pathway blockade in budding yeast – dse1pr::URA3 reporter, 5-FOA selection, pilot screen (AID 869;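 active = inhibition over a set limit, the all-compound mean plus 3 SD, in both replicate runs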;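 note: 0% = DMSO wells with no growth and 100% = 10 µM 1-NA-PP1 with full growth; RAM network block rescues cells from 5-FOA so hits raise OD615 growth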); settings: S. cerevisiae dse1pr::URA3 5-FOA growth, OD615, 2 d; at 10 µM; stronger effect = higher value; strain carries analog-sensitive mutant Cbk1 kinase
[15] = RAM signaling pathway blockade in yeast – S. cerevisiae, Pdr1DBD-CYC8 efflux-inhibited sensitized strain, primary screen (AID 1298;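 active = RAM network inhibition above 8.4% in each of two replicates, 3 SD over the compound average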;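 note: 0% = DMSO untreated cells without growth and 100% = 10 µM 1-NA-PP1 full growth; higher means more yeast growth rescued from 5-FOA killing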); settings: S. cerevisiae cbk1-as DSE1-URA3 strain, 5-FOA growth OD615, 2 d; at 50 µM; stronger effect = higher value
[16] = H69AR cells + 2 uM doxorubicin, measured here: viability with 2 uM doxorubicin, stronger effect = lower value
[17] = H69AR cells, compound alone cytotoxicity

C=CCn1c(SCc2cccc(C#N)c2)nnc1-c1ccccc1O
86.5%: viability [1]
inactive: Her2 level [2] 102% | viability [3] 86.5% | viability [4] 85.9% | viability [5] 92.4% | differential viability (reversal) ([6]; H69AR cells + 2 uM doxorubicin) 0.595% | inhibition [7] -4.4% | inhibition [8] -1.5% | growth inhibition [9] 4.16% | growth inhibition [10] 3.15% | viability increase [11] -4.01% | viability [12] 96.2% | viability [13] 88.4% | inhibition [14] 2.62% | RAM network inhibition [15] 8.45%
91.8%: viability [6, 16]
92.4%: viability [6, 17]

COc1ccccc1-n1c(=O)[nH]c2c(C(N)=O)nc(-c3cccnc3)nc21
69.9%: viability [6, 17]
82.5%: viability [1]
inactive: Her2 level [2] 88.5% | viability [3] 82.5% | viability [4] 73.7% | viability [5] 69.9% | differential viability (reversal) ([6]; H69AR cells + 2 uM doxorubicin) -5.7% | inhibition [7] -3.2% | inhibition [8] -3.93% | growth inhibition [9] -7.79% | growth inhibition [10] -16.8% | viability increase [11] -7.14% | viability [12] 72.9% | viability [13] 67.7% | inhibition [14] 2.47% | RAM network inhibition [15] 4.37%
75.6%: viability [6, 16]

CCOC(=O)C(CC)(CCC(=O)O)c1csc(N)n1 (stereo not drawn)
102%: viability [6, 17]
99%: viability [1]
94.2%: viability [6, 16]
inactive: Her2 level [2] 98.5% | viability [3] 99% | viability [4] 101% | viability [5] 102% | differential viability (reversal) ([6]; H69AR cells + 2 uM doxorubicin) 7.83% | inhibition [7] -8.4% | inhibition [8] -2.74% | growth inhibition [9] -4.72% | growth inhibition [10] -9.94% | viability increase [11] -1.31% | viability [12] 96.8% | viability [13] 98.3% | inhibition [14] 0.94% | RAM network inhibition [15] -1.93%

COc1cc(NC(=O)CC(C)C)ccc1NC(=O)c1ccco1
93.1%: viability [6, 16]
94.5%: viability [1]
inactive: Her2 level [2] 93% | viability [3] 94.5% | viability [4] 103% | viability [5] 109% | differential viability (reversal) ([6]; H69AR cells + 2 uM doxorubicin) 15.9% | inhibition [7] -3.92% | inhibition [8] -9.68% | growth inhibition [9] -3.81% | growth inhibition [10] -1.97% | viability increase [11] -0.27% | viability [12] 100% | viability [13] 96.2% | inhibition [14] 0.825% | RAM network inhibition [15] 0.51%
109%: viability [6, 17]
